# Results from PubChem BioAssay.
# A number with no mark means an inactive call. Active and inactive are the calls of the source.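 Rule for the calls, unless noted: active = compounds that lower viability of the colon cancer cells in the luminescence readout, with no numeric limit stated; inactive = the rest.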
# Assay: HCT116 colon cancer cell growth inhibition, primary screen, CellTiter-Glo luminescence, NPC library (AID 1117342;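 active = compounds that lower survival of HCT116 colon cancer cells in the luminescence readout, no numeric limit stated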)
# Conditions: at 20 µM (top of the series)
row,Compound,inhibition of viability
1,COC(=O)C(Cl)C(=O)OC,37.3%
2,CN1C[C@H](CNC(=O)OCc2ccccc2)C[C@@H]2c3cccc4c3c(cn4C)C[C@H]21,94% (active)
3,COc1ccc2c(c1OC)C(=O)O[C@H]2[C@@H]1c2cc3c(cc2CCN1C)OCO3,19.8%
4,O=C1NCN(c2ccccc2)C12CCN(CCCOc1ccc(F)cc1)CC2,59.4% (active)
5,CN(C)C(=S)SSC(=S)N(C)C,16.3%
6,Fc1cc(Br)ccc1CBr,-1.5%
7,CC(C)(C)c1ccc(O)cc1,7.9%

# Assay: CellTiter-Glo luminescent readout of SW480 viability loss, NPC library primary (AID 1117343)
# Conditions: CellTiter-Glo luminescence; at 20 µM (top of the series)
row,Compound,viability decrease (inhibition)
1,COC(=O)C(Cl)C(=O)OC,-7.9%
2,CN1C[C@H](CNC(=O)OCc2ccccc2)C[C@@H]2c3cccc4c3c(cn4C)C[C@H]21,101% (active)
3,COc1ccc2c(c1OC)C(=O)O[C@H]2[C@@H]1c2cc3c(cc2CCN1C)OCO3,3.5%
4,O=C1NCN(c2ccccc2)C12CCN(CCCOc1ccc(F)cc1)CC2,91% (active)
5,CN(C)C(=S)SSC(=S)N(C)C,62.7% (active)
6,Fc1cc(Br)ccc1CBr,5.9%
7,CC(C)(C)c1ccc(O)cc1,15.7%
